Measurements published in publication PMC4552634, “A New Set of Chemical Starting Points with Plasmodium falciparum Transmission-Blocking Potential for Antimalarial Drug Discovery” (PLoS ONE, 2015).
Where two headings read alike, the source gives them in different places. Out of some 13,000 compounds screened, about 3,200 (25%) showed an effect of 50% or more. The list shows a part of the results.

Test system: P. falciparum stage V gametocytes
Design: BacTiter-Glo ATP luminescence viability of purified stage V gametocytes in 384-well plates, per cent inhibition versus DMSO
Conditions: 48 h, 5 µM, inhibitor

Structure (SMILES)	% Inhibition [%]	% Inhibition (% Inhibition) [%]
Cc1ccc(NC(=O)c2cccc(CN3CCCN(Cc4cccc(O)c4)CC3)c2)cc1C [TCMDC-135979]	91.29	–
CC1(C)[C@H]2CC[C@@H](CNc3nc(NCCc4cnc[nH]4)nc(Nc4ccc(Oc5ccccc5)cc4)n3)[C@@H]1C2 [TCMDC-139744]	-37.07	–
N#Cc1ccc(-c2ccc(C(=O)NCCCCN3CCC(c4cn(CCCO)c5ccccc45)CC3)cc2)cc1 [TCMDC-138837]	-51.57	–
COCCNCc1ccc(-c2ccc(CNC3CCN(Cc4ccccc4)CC3)cc2)cc1 [TCMDC-140490]	23.65	–
O=C(/C=C/c1cc([N+](=O)[O-])ccc1Cl)NC1CCC(CN2CCC(c3c[nH]c4ccccc34)CC2)CC1 (stereo not shown) [TCMDC-139907]	-55.07	–
OCCN1CCN(c2nc(Nc3cccc(F)c3)c3cnn(-c4ccccc4)c3n2)CC1 [TCMDC-124948]	87.2	–
Cc1cccc2nc(-c3ccc(-c4cccc(CNCC5CCCO5)c4)s3)[nH]c12.O=C(O)C(F)(F)F (stereo not shown) [TCMDC-133094]	10.18	–
O=C(NC1CCCCC1)N(Cc1ccc(-c2cccc(CNCc3ccc4c(c3)OCO4)c2)cc1)C1CCN(Cc2ccccc2)CC1 [TCMDC-140640]	55.3	–
CN(C)CCCNc1ncnc2c1[nH]c1ccc(Cl)cc12 [TCMDC-124579]	36.17	–
N#Cc1cc(C(=O)c2cc(Cl)ccc2O)cn(-c2cc(Cl)cc(Cl)c2)c1=O [TCMDC-125188]	-6.306	–
O=C(NC1CC1)c1ccc(N2CCC(COc3cccc(F)c3)CC2)nc1 [TCMDC-134029]	11.49	–
COc1ccc(C(=O)NCC(C)(C)c2nc(-c3ccc(Cl)c(O)c3)c(-c3ccncc3)[nH]2)cc1OCCN(C(C)C)C(C)C [TCMDC-140736]	2.982	–
O=C(NC(=S)NCc1ccncc1)c1ccccc1 [TCMDC-123842]	-6.445	–
CCCCCCn1c(Sc2ccc(C#N)c([N+](=O)[O-])c2)nnc1-c1cccc(Cl)c1 [TCMDC-135594]	24.59	–
CCCC1N=C(N)N=C(N)N1c1ccccc1 (stereo not shown) [TCMDC-131293]	-19.04	–
CC(O)C1CCCCN1C(=O)c1ccc(-c2ccc(-c3nc4ccccc4[nH]3)s2)cc1 (stereo not shown) [TCMDC-132330]	-3.595	–
CC(C)(Oc1c(C2CCN(CCCCNC(=O)c3ccc(-c4ccc(C#N)cc4)cc3)CC2)ccc2c1CCCC2)C(N)=O [TCMDC-134828]	39.17	–
CCN1CCN(c2cc(C)c3cc(NC(=O)c4ccc(C(C)(C)C)cc4)ccc3n2)CC1 [TCMDC-125579]	-38.88	–
COc1ccc2nccc([C@@H](O)CN3CCC(NCc4nc5c(OCc6ccccc6)cccc5[nH]4)CC3)c2c1 [TCMDC-141083]	34.25	–
O=C(Nc1cc(C(F)(F)F)cc(C(F)(F)F)c1)NC(CCCN1CCC2(CC1)OCc1ccccc12)c1ccc(Cl)c(Cl)c1 (stereo not drawn) [TCMDC-141899]	-60.02	–
O=c1cc(NCCCNC(c2ccccc2)c2ccc(Cl)c(Cl)c2)[nH]c2ccccc12 (stereo not shown) [TCMDC-139318]	54.86	–
Cc1cccc2nc(-c3cccc(-c4cccc(NC(=O)NC5CC5c5ccccc5)c4)c3)[nH]c12 (stereo not shown) [TCMDC-133254]	-21.78	–
COc1cccc(C(=O)NCCc2cccc(Cl)c2)c1Oc1ccccc1 [TCMDC-141237]	-16.09	–

Structure (SMILES)	% Inhibition [%]	% Inhibition (% Inhibition) [%]
CCNc1cc(C(=O)N[C@@H](Cc2ccccc2)[C@H](O)CNCCc2cccc3ccccc23)cc(N2CCCC2=O)c1 [TCMDC-134568]	-9.566	–
O=C(Nc1ccc(Cn2ncc(N3CCCNCC3)c(Cl)c2=O)cc1)Nc1ccc(-c2ccccc2)cc1 [TCMDC-141927]	–	-25.81
O=C(/C=C/c1cccc(C(F)(F)F)c1)NCCCCCN1CCN(C(=O)Nc2ccc(Cl)c(Cl)c2)CC1 [TCMDC-135794]	-9.962	–
COc1ccc2nccc(NCC3(O)CCN(CCc4ccc5c(c4)OCCO5)CC3)c2n1 [TCMDC-141461]	34.43	–
Nc1c2c(nc3ccc(NC(=O)Cc4ccccc4)cc13)CCCC2 [TCMDC-139055]	81.23	–
Cc1csc2nc(-c3ccccn3)nc(Nc3ccncn3)c12 [TCMDC-138927]	119.9	–
O=C(/C=C/c1ccc(Cl)c(Cl)c1)N(Cc1ccccc1)C1CCC(CN2CCC(c3c[nH]c4ccccc34)CC2)CC1 (stereo not shown) [TCMDC-140359]	26.1	–
Cc1cc(-c2ccc3c(c2)CCN(CCC2CCC(NC(=O)/C=C/c4cccc(F)c4)CC2)CC3)on1 (stereo not drawn) [TCMDC-139973]	-71.57	–
Cn1cncc1C(=O)Nc1cccc(-c2ccc(-c3nc4ccccc4[nH]3)s2)c1 [TCMDC-137055]	40.39	–
Nc1ncc(-c2ccsc2)c2ccc(-c3cnc[nH]3)cc12 [TCMDC-135369]	-1.546	–
O=C(Nc1ccc(Cn2ncc(N3CCCNCC3)c(Cl)c2=O)cc1)Nc1ccc(-c2ccccc2)cc1 [TCMDC-141928]	–	-32.1
c1ccc(Oc2ccc(Nc3ccnc4ccc(-c5ccccn5)cc34)cc2)cc1 [TCMDC-138118]	-22.81	–
CN1N=C2c3ccccc3CCC2C1c1ccc(C#N)cc1 (stereo not drawn) [TCMDC-123771]	-59.69	–
CN(C)c1cccc2c1nc(-c1ccco1)n2CC1CCCN1 (stereo not drawn) [TCMDC-133408]	-1.299	–
FC(F)(F)c1ccc2nc(-c3cccc(-c4cccc(CNCCc5ccncc5)c4)c3)[nH]c2c1 [TCMDC-132847]	78.26	–
CC(=O)Nc1cccc(C(=O)Nc2nc3ccc(-c4cc(=O)[nH]c(Nc5ccccc5Cl)n4)cc3[nH]2)c1 [TCMDC-135793]	-20.56	–
COCCn1c(-c2nc(-c3ccc(F)cc3)cnc2N)nc2ccccc21 [TCMDC-138875]	21.39	–
CC(=O)N1N=C(c2ccc(F)cc2)Sc2c1nc(C1CCCCC1)n2C(C)=O [TCMDC-125190]	77.23	–
CC1CN(Cc2cccc(F)c2)CCN1c1ccc(NC(=O)c2ccc(F)cc2)cc1 (stereo not drawn) [TCMDC-135017]	-0.6551	–
CN(C)CCn1cc(C(=O)c2cc(Cl)ccc2O)cc1-c1nc2ccccc2c(=O)[nH]1 [TCMDC-125021]	-20.22	–
O=C(Nc1cn(-c2ccc(OCc3cccc(F)c3)c(Cl)c2)c2ncncc12)c1ccncc1 [TCMDC-135377]	-11.19	–
CCOc1ccc(S(=O)(=O)N(C)c2ccc(OCC(=O)Nc3nccs3)cc2)cc1 [TCMDC-123622]	21.93	–
COc1cc(Cn2ccc3c4c(N)nc(N)nc4ccc32)cc(OC)c1OC [TCMDC-137341]	118.6	–

Structure (SMILES)	% Inhibition [%]	% Inhibition (% Inhibition) [%]
CCN(CCCN1CCCCC1)c1cc(C)nc(Nc2cc(Cl)ccc2C)n1 [TCMDC-132446]	50.43	–
Oc1ccc(-c2ccccc2)cc1CN1CCCCC1 [TCMDC-125510]	85.49	–
CCCNC(=O)c1ccnc(-c2ccc(CNC3Cc4ccccc4C3)cc2)c1 [TCMDC-134255]	1.364	–
N#Cc1ccc(NC(=NC2Cc3ccccc3C2)Nc2cccc(Cl)c2Cl)c(O)c1 [TCMDC-140223]	-11.72	–
O=C(Nc1ccc(S(=O)(=O)N2CCCC2)cc1)c1cc(-c2cccnc2)nc2ccc(Cl)cc12 [TCMDC-124359]	-22.21	–
C#CCOc1ccccc1CN1CCC(N2CCc3cc(NC(=O)c4cc(C)on4)ccc32)C1 (stereo not shown) [TCMDC-135075]	-4.764	–
O=C(O)C(F)(F)F.c1cc(-c2ccc(CNCCc3ccncc3)cc2)cc(-c2nc3ccccc3[nH]2)c1 [TCMDC-132553]	67.12	–
CC1(C)Cc2c(oc3ncn(CCn4cnc5oc6c(c5c4=N)CC(C)(C)SC6)c(=N)c23)CS1 [TCMDC-125795]	-5.815	–
FC(F)(F)c1ccc2c(NCCNc3ccnc4cc(C(F)(F)F)ccc34)ccnc2c1 [TCMDC-137881]	-4.365	–
CC(=O)Nc1ccc(CCNC(C)Cc2ccc(C(=O)Nc3ccc(CC(C)NCCc4cccc(Cl)c4)cc3)cc2)cc1 (stereo not shown) [TCMDC-139828]	108.3	–
CN1CCN(c2ccnc3ccc(NC(=O)Nc4c(Cl)cccc4Cl)cc23)CC1 [TCMDC-139352]	-27.77	–
COc1nc(Nc2cccc(C)c2)nc(OC)n1 [TCMDC-124204]	-12.01	–
OC(CNCc1ccccc1)c1cc(OCc2ccccc2)cc(OCc2ccccc2)c1 (stereo not shown) [TCMDC-132079]	44.54	–
Cc1n[nH]c(C)c1C1CCN(CC2CCC(NC(=O)/C=C/c3ccc(Cl)c(Cl)c3)CC2)CC1 (stereo not shown) [TCMDC-139624]	34.25	–
Cc1cc2c(cc1C(F)(F)F)N(C(=O)Nc1cccc(C(=O)NC3CCN(Cc4ccccc4)CC3)c1)CC2 [TCMDC-139972]	-14.42	–
O=C(N[C@@H](Cc1ccccc1)[C@H](O)CNC1CCCCC1)c1cc(C2CCCC2)cc(N2CCCC2=O)c1 [TCMDC-138869]	29.86	–
CN(C)c1ccc(-c2csc(C(=O)NC3CCCCN(Cc4ccc(C(C)(C)C)cc4)C3)c2)cc1 (stereo not shown) [TCMDC-134470]	63.14	–
CCC(=O)c1c(C)n(-c2ncnc3c2nc(C)n3-c2ccc(C)cc2C)c2ccccc12 [TCMDC-136513]	51.77	–
Nc1nc(N)c2c(n1)CCc1cc(Br)ccc1-2 [TCMDC-125525]	4.608	–
COc1ccc(CNC2CCN(C)CC2)cc1-c1ccc(S(=O)(=O)NCc2ccccc2)c(F)c1 [TCMDC-132262]	59.53	–
Cc1nc(-c2cccc(C(F)(F)F)c2)n2nc(Nc3ccc(OCCN4CCCC4)cc3)ncc12 [TCMDC-138911]	108.6	–
